Results filed as inconclusive are left out. Activity calls are given as the source filed them. Unless noted, calls follow the shape of the dose curve; as a rule, active = well fitted curve in the direction sought with a large enough effect; inconclusive = small, poorly fitted or top-dose-only effect, or another doubt; inactive = no such curve, though single readings can be large; an effect the other way counts as inactive or inconclusive.
Columns and labels:
[1] = biological target: Dual specificity protein kinase CLK4 (Homo sapiens) (UniProt Q9HAZ1); assay: qHTS Assay for Inhibitors of CDC-like Kinase 4 (Kinase-Glo Assay) (AID 1770); also: nearly all actives have a fitted effect of over 65% in size; also: potency is read from the fitted curve at half-maximal effect
Dual specificity protein kinase CLK4 (Homo sapiens), sequence (Q9HAZ1 whole entry, looked up): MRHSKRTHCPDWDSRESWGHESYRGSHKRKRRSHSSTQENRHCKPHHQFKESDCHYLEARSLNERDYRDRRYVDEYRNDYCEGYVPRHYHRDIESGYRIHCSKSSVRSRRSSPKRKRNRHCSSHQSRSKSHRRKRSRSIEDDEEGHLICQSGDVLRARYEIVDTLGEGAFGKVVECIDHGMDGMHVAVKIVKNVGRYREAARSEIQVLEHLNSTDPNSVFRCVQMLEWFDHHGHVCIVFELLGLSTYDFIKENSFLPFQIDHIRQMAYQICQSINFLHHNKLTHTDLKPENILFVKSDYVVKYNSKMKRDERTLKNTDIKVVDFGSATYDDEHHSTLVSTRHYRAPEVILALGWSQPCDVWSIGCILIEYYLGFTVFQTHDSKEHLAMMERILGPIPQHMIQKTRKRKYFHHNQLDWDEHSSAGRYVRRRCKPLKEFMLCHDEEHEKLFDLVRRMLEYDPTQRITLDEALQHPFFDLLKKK
Method in brief: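 Luminescent ATP-depletion read-out (Kinase-Glo) after 4.5 h room-temperature reaction of Clk4 (25 nM final) with RS peptide (100 uM) and ATP (1 uM), pH 7.5 Tris buffer with MgCl2 and DTT.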

[2] = biological target: DNA repair nuclease/redox regulator APEX1 (Homo sapiens) (UniProt P27695); assay: qHTS Validation Assay for Inhibitors of the Human Apurinic/apyrimidinic Endonuclease 1 (APE1) (AID 1705;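 also: TAMRA fluorescence gain over two minutes as APE1 cuts a quenched THF abasic duplex; series mostly up to about 57 µM; % is scaled to controls: 0 for no effect and ±100 for the full control effect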)
DNA repair nuclease/redox regulator APEX1 (Homo sapiens), sequence (P27695 whole entry, looked up): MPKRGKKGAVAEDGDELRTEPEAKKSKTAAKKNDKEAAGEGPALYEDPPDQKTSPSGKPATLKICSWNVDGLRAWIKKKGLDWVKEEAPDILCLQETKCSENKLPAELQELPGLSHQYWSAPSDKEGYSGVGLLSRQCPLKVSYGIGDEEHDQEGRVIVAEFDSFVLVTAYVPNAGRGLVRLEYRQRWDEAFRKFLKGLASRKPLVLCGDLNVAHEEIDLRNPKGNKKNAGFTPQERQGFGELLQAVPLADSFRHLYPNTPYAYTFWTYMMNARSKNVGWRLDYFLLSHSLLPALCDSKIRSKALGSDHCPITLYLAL
Method in brief: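 Activity read as rising fluorescence (598 nm emission, 525 nm excitation) from incision of a TAMRA/BHQ-2 duplex carrying a THF abasic site (50 nM). Compound and enzyme sat 15 min at RT before substrate start; signal change between first and third 60-s reads.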

[3] = Counterscreen for APE1 Inhibitors: Fluorescent Dye Displacement Validation Assay (AID 1707);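 also: plate controls were ThO with dsDNA and no compound for no effect and ThO without dsDNA for full effect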
Method in brief: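 Thiazole Orange displacement from dsDNA: 250 nM ThO with 50 nM TAMRA-labelled abasic-site (tetrahydrofuran) duplex in 50 mM Tris-HCl pH7.5, 50mM NaCl, 2 mM MgCl2, 0.01% Tween-20. Loss of endpoint fluorescence (ex 480 nm, em 540 nm) flags DNA binders.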

[4] = biological target: Endonuclease 4 (Escherichia coli (strain K12)) (UniProt P0A6C1); assay: Counterscreen for APE1 Inhibitors: qHTS Validation Assay for Inhibitors of Endonuclease IV (AID 1708); also: % is scaled to controls: 0 for no effect and ±100 for the full control effect
Method in brief: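 Enzymatic AP-site incision assay using a double-stranded THF substrate labelled with TAMRA and BHQ-2; released fluorescence signals activity. Enzyme 2 nM, substrate 50 nM, 15 min compound preincubation.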

[5] = qHTS for differential inhibitors of proliferation of Plasmodium falciparum line 7G8 (AID 1815);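 also: parasite growth measured after three days of incubation; plate controls were vehicle wells for no effect and reference inhibitor wells for full effect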
[6] = qHTS for differential inhibitors of proliferation of Plasmodium falciparum line GB4 (AID 1816); conditions: Potency: Plasmodium falciparum GB4 proliferation inhibition;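 also: parasite growth measured after 72 h incubation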; also: potency is read from the fitted curve at half-maximal effect
[7] = qHTS for differential inhibitors of proliferation of Plasmodium falciparum line 3D7 (AID 1876); also: potency is read from the fitted curve at half-maximal effect
[8] = qHTS for differential inhibitors of proliferation of Plasmodium falciparum line D10 (AID 1877);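 also: parasites grown with compound for 72 h before DNA staining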; also: potency is read from the fitted curve at half-maximal effect
[9] = qHTS for differential inhibitors of proliferation of Plasmodium falciparum line Dd2 (AID 1882); conditions: Potency: Plasmodium falciparum Dd2 proliferation inhibition; also: nearly all actives have a fitted effect of over 65% in size; also: potency is read from the fitted curve at half-maximal effect
Method in brief: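 SYBR Green I DNA fluorescence read-out, ex 485/em 535 nm. Signals were normalized to 0.29 uM artemisinin and DMSO wells, then corrected using vehicle-only plates flanking each stack. Parasite growth ran 72 h in erythrocytes before lysis.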

[10] = qHTS for differential inhibitors of proliferation of Plasmodium falciparum line W2 (AID 1883); conditions: Potency: Plasmodium falciparum W2 proliferation inhibition;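 also: parasites grown with compound for 72 h before lysis and staining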; also: potency is read from the fitted curve at half-maximal effect
[11] = qHTS for differential inhibitors of proliferation of Plasmodium falciparum line HB3 (AID 1886); conditions: Potency: Plasmodium falciparum HB3 proliferation inhibition;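 also: parasites grown with compound for 72 h before SYBR Green readout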; also: potency is read from the fitted curve at half-maximal effect
[12] = biological target: Ferritin light chain (Equus caballus) (UniProt P02791); assay: qHTS Validation Assay for Identification of Novel General Anesthetics (AID 2323); also: series mostly up to about 77 µM; % is scaled to controls: 0 for no effect and ±100 for the full control effect
Ferritin light chain (Equus caballus), sequence (P02791 2-175 limits assumed): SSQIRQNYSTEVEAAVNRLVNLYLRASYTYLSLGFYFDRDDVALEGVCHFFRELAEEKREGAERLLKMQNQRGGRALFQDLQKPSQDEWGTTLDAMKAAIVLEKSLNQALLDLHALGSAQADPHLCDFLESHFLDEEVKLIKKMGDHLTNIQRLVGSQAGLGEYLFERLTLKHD
Method in brief: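 Competitive displacement of the profluorescent anesthetic 1-AMA (50% saturated, PBS) from 10 uM apoferritin, 10 min, room temperature. Activity is normalized 380/535 nm fluorescence; concentration-response fitted with a four-parameter Hill equation.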

[13] = biological target: ATP-dependent DNA helicase Q1 (Homo sapiens) (UniProt P46063); assay: qHTS Validation Assay for Inhibitors of RecQ-Like Dna Helicase 1 (RECQ1) (AID 2353);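 also: plate controls were DMSO vehicle for no effect and enzyme-free control for full effect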
ATP-dependent DNA helicase Q1 (Homo sapiens), sequence (P46063 whole entry, looked up): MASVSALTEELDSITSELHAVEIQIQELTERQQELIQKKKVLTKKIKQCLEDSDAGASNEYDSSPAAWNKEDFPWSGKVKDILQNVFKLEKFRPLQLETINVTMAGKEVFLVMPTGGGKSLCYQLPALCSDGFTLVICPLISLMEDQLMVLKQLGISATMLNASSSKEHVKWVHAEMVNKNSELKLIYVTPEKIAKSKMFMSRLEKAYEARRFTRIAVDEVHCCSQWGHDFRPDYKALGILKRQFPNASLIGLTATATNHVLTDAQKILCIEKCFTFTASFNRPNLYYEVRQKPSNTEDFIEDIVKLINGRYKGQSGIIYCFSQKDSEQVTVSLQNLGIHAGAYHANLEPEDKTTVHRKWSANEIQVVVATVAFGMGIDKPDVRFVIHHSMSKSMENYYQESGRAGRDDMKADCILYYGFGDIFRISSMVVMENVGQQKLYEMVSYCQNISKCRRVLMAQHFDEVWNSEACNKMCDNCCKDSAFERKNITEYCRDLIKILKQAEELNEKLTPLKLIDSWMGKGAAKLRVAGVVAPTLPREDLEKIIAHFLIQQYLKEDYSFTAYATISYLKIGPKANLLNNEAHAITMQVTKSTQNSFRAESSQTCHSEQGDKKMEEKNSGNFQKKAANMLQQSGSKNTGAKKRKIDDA
Method in brief: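 50 nM RECQ1T1 preincubated 15 min with compound in Tris pH 8.0 buffer with MgCl2, DTT, Tween-20 and 2.5 ug/ml poly(dI-dC); started with 200 nM TAMRA/BHQ-2 forked duplex and 2 mM ATP. Unwinding read as fluorescence (525/598 nm), two reads 2 h apart.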

[14] = Validation screen for small molecules that induce DNA re-replication in MCF 10A normal breast cells (AID 463097); also: 0% is about no effect; nearly all actives have a fitted effect of over 60% in size
Method in brief: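 Read-out is Hoechst total nuclear intensity by fluorescence scanning imager, flagging increased high-DNA-content nuclei. Compounds were incubated with MCF 10A cells for 48 hr (37 C, 5% CO2) before 40 min staining.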

[15] = Quantitative high throughput screen for delayed death inhibitors of the malarial parasite plastid, 96 hour incubation (AID 488745); also: nearly all actives have a fitted effect of over 70% in size; also: potency is read from the fitted curve at half-maximal effect
Method in brief: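 P. falciparum carrying an integrated firefly luciferase reporter, grown in erythrocytes (2% hematocrit, 0.1% parasitemia final) in RPMI 1640/0.5% Albumax, was exposed to compound for 96 h (two generations) at 37 C, 5% CO2. Luminescence decrease indicated growth inhibition.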

[16] = Quantitative high throughput screen for delayed death inhibitors of the malarial parasite plastid, 48 hour incubation (AID 488752); also: nearly all actives have a fitted effect of over 65% in size; also: potency is read from the fitted curve at half-maximal effect
Method in brief: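 Erythrocytes infected with P. falciparum carrying an integrated firefly luciferase reporter (2% hematocrit, 0.1% parasitemia final) were exposed to compounds in RPMI 1640/0.5% Albumax for 48 h at 37 C, 5% CO2. Growth inhibition was scored as reduced luminescence.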

[17] = biological target: M-phase phosphoprotein 8 (Homo sapiens) (UniProt Q99549); assay: qHTS Validation Assay for Inhibitors for MPP8 Chromodomain Interactions with Methylated Histone Tails (AID 488949);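 also: AlphaScreen signal from MPP8 chromodomain bound to biotinylated H3K9me3 peptide; top concentration of the series differs between compounds; % is scaled to controls: 0 for no effect and ±100 for the full control effect; nearly all actives have a fitted effect of over 55% in size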
M-phase phosphoprotein 8 (Homo sapiens), sequence (Q99549 whole entry, looked up): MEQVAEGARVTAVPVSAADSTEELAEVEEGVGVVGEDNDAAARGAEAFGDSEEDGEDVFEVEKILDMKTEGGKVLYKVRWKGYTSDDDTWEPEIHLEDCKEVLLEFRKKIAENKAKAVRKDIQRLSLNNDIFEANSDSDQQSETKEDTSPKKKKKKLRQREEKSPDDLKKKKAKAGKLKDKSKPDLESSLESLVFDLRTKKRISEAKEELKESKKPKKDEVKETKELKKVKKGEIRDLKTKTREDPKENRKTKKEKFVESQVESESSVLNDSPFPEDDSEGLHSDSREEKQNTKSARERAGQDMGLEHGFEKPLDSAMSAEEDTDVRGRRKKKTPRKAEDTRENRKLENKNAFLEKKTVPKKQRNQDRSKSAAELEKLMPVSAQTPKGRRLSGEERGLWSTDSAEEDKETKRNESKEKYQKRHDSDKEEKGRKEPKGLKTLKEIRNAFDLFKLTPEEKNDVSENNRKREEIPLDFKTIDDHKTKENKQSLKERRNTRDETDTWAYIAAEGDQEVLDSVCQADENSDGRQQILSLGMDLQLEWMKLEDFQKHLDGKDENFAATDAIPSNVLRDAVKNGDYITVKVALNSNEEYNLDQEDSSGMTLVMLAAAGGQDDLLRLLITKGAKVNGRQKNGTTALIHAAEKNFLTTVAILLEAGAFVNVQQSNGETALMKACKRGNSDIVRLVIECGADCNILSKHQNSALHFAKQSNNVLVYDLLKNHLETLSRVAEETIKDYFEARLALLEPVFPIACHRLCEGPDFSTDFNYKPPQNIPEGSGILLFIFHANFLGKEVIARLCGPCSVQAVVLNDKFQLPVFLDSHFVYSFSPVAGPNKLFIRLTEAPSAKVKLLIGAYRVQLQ
Method in brief: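 AlphaScreen proximity signal from streptavidin donor and Ni-chelate acceptor beads (10 ug/mL each) reported binding of MPP8 to trimethyl-K9 H3(1-18) peptide, both at 50 nM. The complex formed 30 min before a 30 min compound exposure at room temperature, in PBS pH 7.4.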

[18] = biological target: Thyrotropin receptor (Homo sapiens) (UniProt P16473); assay: qHTS Assay for Antagonists of the Thyroid Stimulating Hormone Receptor (AID 488980); also: series mostly up to about 58 µM; 0% is about no effect
Thyrotropin receptor (Homo sapiens), sequence (P16473 whole entry, looked up): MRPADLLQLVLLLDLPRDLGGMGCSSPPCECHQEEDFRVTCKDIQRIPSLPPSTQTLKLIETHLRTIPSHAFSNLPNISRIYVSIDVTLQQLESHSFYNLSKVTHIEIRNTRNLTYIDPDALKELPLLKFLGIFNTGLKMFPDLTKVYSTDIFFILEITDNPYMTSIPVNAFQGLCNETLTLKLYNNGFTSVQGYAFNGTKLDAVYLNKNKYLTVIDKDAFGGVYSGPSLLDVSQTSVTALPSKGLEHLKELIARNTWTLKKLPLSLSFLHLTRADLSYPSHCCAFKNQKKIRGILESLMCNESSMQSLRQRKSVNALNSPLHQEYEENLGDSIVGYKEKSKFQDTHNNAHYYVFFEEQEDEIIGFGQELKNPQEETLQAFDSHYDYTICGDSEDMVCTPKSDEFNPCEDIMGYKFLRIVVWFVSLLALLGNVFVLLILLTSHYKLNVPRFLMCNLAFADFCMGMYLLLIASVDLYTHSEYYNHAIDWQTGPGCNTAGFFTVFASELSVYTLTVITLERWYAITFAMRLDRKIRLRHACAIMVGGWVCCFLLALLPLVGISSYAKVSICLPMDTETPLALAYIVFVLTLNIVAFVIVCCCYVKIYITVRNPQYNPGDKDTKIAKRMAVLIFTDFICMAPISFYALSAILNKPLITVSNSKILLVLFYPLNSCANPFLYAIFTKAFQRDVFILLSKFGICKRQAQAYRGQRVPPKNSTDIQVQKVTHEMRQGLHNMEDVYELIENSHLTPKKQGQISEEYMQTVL
Method in brief: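 Inhibition of cAMP raised by EC80 TSH (4 nM final) was read by HTRF, with lysate cAMP competing against cAMP-d2 for cryptate antibody after 30 min at room temperature. The cells were transfected HEK293 held in phosphodiesterase inhibitor RO 20-1724 at 70 uM.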

[19] = biological target: Thyrotropin-releasing hormone receptor (Homo sapiens) (UniProt P34981); assay: qHTS for Small Molecule Agonists and Allosteric Enhancers of Human TRH Receptor: Validation Screen for Agonists (AID 493127;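 active = calcium activation more than 3 SD above the typical response in the agonist read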;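 also: intracellular calcium rise by fluo-8 fluorescence before TRH EC20 addition; 0% is about no effect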); conditions: TRH receptor agonist cell assay; at 2 µM; stronger effect = higher value
Thyrotropin-releasing hormone receptor (Homo sapiens), sequence (P34981 whole entry, looked up): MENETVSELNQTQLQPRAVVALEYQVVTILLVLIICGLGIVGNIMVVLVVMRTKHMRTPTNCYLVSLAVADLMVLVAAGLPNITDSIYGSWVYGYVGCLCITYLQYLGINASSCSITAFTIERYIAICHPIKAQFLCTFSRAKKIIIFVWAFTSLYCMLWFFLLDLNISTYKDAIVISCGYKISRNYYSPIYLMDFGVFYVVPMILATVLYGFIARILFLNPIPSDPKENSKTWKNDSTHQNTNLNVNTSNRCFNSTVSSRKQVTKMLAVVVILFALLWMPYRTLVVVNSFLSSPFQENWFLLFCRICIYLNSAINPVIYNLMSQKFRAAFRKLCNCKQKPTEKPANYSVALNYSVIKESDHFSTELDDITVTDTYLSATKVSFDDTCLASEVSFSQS
Method in brief: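 TRHR-expressing cells were plated overnight in serum-containing medium, then loaded with fluo-8 calcium dye at room temperature for 30 min–1.5 h. After a 10 s baseline, compound was pin-transferred and calcium fluorescence (ex 480/em 530) read kinetically for agonist response.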

[20] = biological target: Galactokinase (Homo sapiens) (UniProt P51570); assay: qHTS Validation Assay for Inhibitors of Human Galactokinase (GALK) (AID 493189); also: 0% is about no effect
Galactokinase (Homo sapiens), sequence (P51570 whole entry, looked up): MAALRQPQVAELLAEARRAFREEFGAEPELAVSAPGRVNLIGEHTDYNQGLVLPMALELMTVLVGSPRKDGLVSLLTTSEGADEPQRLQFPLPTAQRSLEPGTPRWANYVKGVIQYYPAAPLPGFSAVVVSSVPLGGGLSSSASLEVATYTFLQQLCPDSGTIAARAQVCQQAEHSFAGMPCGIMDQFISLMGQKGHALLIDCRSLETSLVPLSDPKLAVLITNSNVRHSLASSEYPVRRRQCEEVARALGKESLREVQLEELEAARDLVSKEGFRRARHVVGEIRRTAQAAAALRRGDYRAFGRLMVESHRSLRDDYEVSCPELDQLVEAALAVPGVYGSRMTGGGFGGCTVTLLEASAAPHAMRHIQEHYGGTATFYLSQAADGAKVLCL
Method in brief: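 Inhibition was measured as remaining ATP, detected by luciferase luminescence after a 1 h room-temperature reaction. Final conditions: 5 nM GALK, 100 uM galactose, 35 uM ATP, pH 8.0 HEPES buffer.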

COc1ccc(CNc2ncnc3ccc(-c4cccnc4)cc23)c(OC)c1
active: Potency [1] 14100 nM

COc1c2c(nc3ccccc13)OC(C(C)(O)CO)C2 (stereo unspecified)
inactive: Potency [2] | Potency [3] | outcome [4] | Potency [5] | Potency [6] | Potency [7] | Potency [8] | Potency [9] | Potency [10] | Potency [11] | outcome [12] | Potency [13] | outcome [14] | Potency [15] | Potency [16] | Potency [17] | outcome [18] | activation [19] 0.812% | outcome [20]

CCNc1ncc2nc(C)c(=O)n(CCC#N)c2n1
inactive: Potency [1]

CN(Cc1ccco1)c1ncncc1-c1ccoc1
inactive: Potency [1]

NCCNC(=O)c1ccc(Cl)cc1
inactive: Potency [2] | Potency [3] | outcome [4] | Potency [5] | Potency [6] | Potency [7] | Potency [8] | Potency [9] | Potency [10] | Potency [11] | outcome [12] | Potency [13] | outcome [14] | Potency [15] | Potency [16] | Potency [17] | outcome [18] | activation [19] 0.625% | outcome [20]

COCCn1c(=O)cnc2cnc(Nc3cccc(OC)c3)nc21
active: Potency [1] 2240 nM

NCC1OC(O[C@@H]2[C@H](O)[C@@H](OC3C(O)C(N)CC(N)C3OC3OC(CO)C(O)C(O)C3N)O[C@@H]2CO)C(N)C(O)C1O (stereo partly specified)
inactive: Potency [2] | Potency [3] | outcome [4] | Potency [5] | Potency [6] | Potency [7] | Potency [8] | Potency [9] | Potency [10] | Potency [11] | outcome [12] | Potency [13] | outcome [14] | Potency [15] | Potency [16] | Potency [17] | outcome [18] | activation [19] 1.44% | outcome [20]

O=c1c(-c2ccc(Cl)cc2)nc2cnc(N3CCNCC3)nc2n1Cc1cccs1
inactive: Potency [1]

O=C(Cc1ccc(Cl)c(Cl)c1)OCCN1CCCC1
inactive: Potency [2] | Potency [3] | outcome [4] | Potency [5] | Potency [6] | Potency [7] | Potency [8] | Potency [9] | Potency [10] | Potency [11] | outcome [12] | Potency [13] | outcome [14] | Potency [15] | Potency [16] | Potency [17] | outcome [18] | activation [19] 1.06% | outcome [20]

CCCNC[C@H](O)COc1ccccc1C(=O)CCc1ccccc1
active: Potency [6] 316 nM | Potency [7] 891 nM | Potency [8] 2000 nM | Potency [9] 1120 nM | Potency [10] 282 nM | Potency [11] 1120 nM | Potency [15] 2620 nM | Potency [16] 2080 nM
inactive: Potency [2] | Potency [3] | outcome [12] | Potency [13] | outcome [14] | outcome [18] | activation [19] 3.19% | outcome [20]

NC(=O)C1=CN(C2OC(COP(=O)(O)OP(=O)(O)OC[C@H]3O[C@@H](n4cnc5c(N)ncnc54)[C@H](OP(=O)(O)O)[C@H]3O)C(O)C2O)C=CC1 (stereo partly specified)
inactive: Potency [2] | Potency [3] | outcome [4] | Potency [5] | Potency [6] | Potency [7] | Potency [8] | Potency [9] | Potency [10] | Potency [11] | outcome [12] | Potency [13] | outcome [14] | Potency [15] | Potency [16] | Potency [17] | outcome [18] | activation [19] -0.125% | outcome [20]

CN=C(N)NCCCC(N)C(=O)O (stereo unspecified)
inactive: Potency [2] | Potency [3] | outcome [4] | Potency [5] | Potency [6] | Potency [7] | Potency [8] | Potency [9] | Potency [10] | Potency [11] | outcome [12] | Potency [13] | outcome [14] | Potency [15] | Potency [16] | Potency [17] | outcome [18] | activation [19] 0.812% | outcome [20]

COc1ccc(Oc2ncc3nc(CCc4ccccc4)c(=O)n(C[C@H]4CCCO4)c3n2)cc1
inactive: Potency [1]

Reference: PubChem BioAssay (NCATS)
